Data published in PubChem BioAssay (NCATS).
Values joined by “and” are separate entries in the source; they are usually repeats but may differ in a detail not shown here. Equal entries are not always repeated. Results filed as inconclusive are left out. Active and inactive are the calls of the source. Unless noted, the call rests on the fitted dose curve; in most records, active means well fitted curve in the direction sought with a large enough effect; inconclusive means small, poorly fitted or top-dose-only effect, or another doubt; inactive means no such curve, though single readings can be large; an effect the other way counts as inactive or inconclusive.

Key:
[1] = Cell Viability - Hek293 (AID 427;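 active means compounds whose dose-response curve shows a full or clear partial loss of cell viability, called from curve shape rather than a numeric limit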;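 further: potency means the concentration at half of the fitted maximal effect; cells exposed to compound for 40 hours at 37 °C before reading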); conditions: qHTS
How it was run: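 Luminescent ATP read-out (CellTiter-Glo, 20 min RT) after 40 hr compound exposure at 37 °C in complete medium. Signal normalized to DMSO (basal) and 100 uM tamoxifen (100% inhibition); concentration-response fitted with the standard Hill equation to give AC50.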

[2] = Cell Viability - HepG2 (AID 433; calls by dose curve;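 further: potency means the concentration at half of the fitted maximal effect; potency for ATP loss meaning cytotoxicity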); conditions: qHTS
How it was run: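 Read-out is luciferase-based quantitation of cellular ATP as a measure of viable HepG2 cells after 40 h treatment at 37 °C. Signal decrease is scaled between DMSO-only and 100 uM tamoxifen controls, with AC50 fitted by the Hill equation.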

[3] = Cell Viability - SK-N-SH (AID 435; calls by dose curve;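 further: potency means the concentration at half of the fitted maximal effect; compound exposure lasted 40 h at 37 °C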); conditions: SK-N-SH neuroblastoma cell viability qHTS
How it was run: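 Luminescent ATP signal served as the viability read-out after 40 hours of compound treatment of human neuroblastoma SK-N-SH cells. Concentration-response data, scaled between DMSO and 100 uM tamoxifen, gave AC50 values by standard Hill modeling.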

[4] = molecular target: Mitogen-activated protein kinase 10 (Mus musculus) (UniProt Q61831); assay: JNK3 AlphaScreen Assay (AID 530; active means well fitted curve in either direction with a large enough effect, not every such curve was filed as active;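 further: kinase came from lysate of stimulated human HepG2 cells; signal reports phosphorylation of biotinylated GST-cJun 1-79 at Ser73 with 10 µM ATP; on the % scale 0 is the no-effect control and ±100 the full control effect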); conditions: JNK3 lysate, c-Jun phosphorylation; series mostly up to 57.1 µM
How it was run: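 Pre-activated (IL-1β/TNFα) JNK3 in HepG2 lysates phosphorylates biotin-GST-cJun(1-79), 10 uM ATP; anti-phospho-cJun(Ser73) AlphaScreen read at room temperature, pH 7.6 Tris buffer. Compounds pre-incubated 15 min as titrations.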

[5] = Cell Viability - Renal Proximal Tubule (AID 545); conditions: renal proximal tubule cells viability; series mostly up to 91.7 µM;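 further: 0% = DMSO only and -100% = 100 µM tamoxifen; nearly all actives have a fitted effect of over 40% in size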
How it was run: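 Luminescent ATP signal (CellTiter-Glo) served as the viability read-out after 40 hr compound exposure of freshly isolated rat proximal tubule cells at 37 °C. Concentration-dependent ATP loss was fitted with the Hill equation to give AC50.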

[6] = Cellular Toxicity (caspase-3) HUV-EC-C (AID 656); conditions: HUV-EC-C cells, caspase-3 activation (apoptosis), vehicle = 0, 100 µM tamoxifen = 100%; series mostly up to 92.2 µM;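 further: 0% = DMSO basal and 100% = 100 µM tamoxifen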
How it was run: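 qHTS; HUV-EC-C, 1000 cells/well; 5 hr settle, 16 hr cmpd, 37°C; Caspase-Glo 3/7, 20 min RT; luminescence. Norm: DMSO = 0%, tamoxifen 100 uM = 100%. Hill-fit AC50.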

[7] = Cellular Toxicity (caspase-3) SHSY5Y (AID 657); conditions: SH-SY5Y caspase-3 activation, DMSO zero, 10 µM staurosporine = 100%; series mostly up to 91.7 µM;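 further: cells exposed to compound for 16 hours at 37 °C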
How it was run: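 qHTS, SH-SY5Y, 1500 cells/well, 5 h pre-incubation 37 °C; compound 16 h 37 °C; Caspase-Glo 3/7 1 h RT; luminescence. Norm.: DMSO = 0, 10 uM staurosporine = 100%. Hill fit → AC50.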

[8] = Cellular Toxicity (caspase-3) MRC-5 (AID 659); conditions: MRC-5 cells, luminescence, normalized: DMSO 0%, 10 µM staurosporine 100%; series mostly up to 91.7 µM
How it was run: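 MRC-5 human normal lung fibroblasts, 1500 cells/well, treated 16 h at 37 °C in complete medium. Caspase 3/7 measured by Caspase-Glo luminescence after 1 h at room temperature. Normalized to DMSO and 10 uM staurosporine; AC50 from Hill fit.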

[9] = MultiTox-Fluor Cytotoxicity Assay - LYMP1-002 - Live Cells (AID 955); conditions: LYMP1-002 lymphoblastoid live-cell protease fluorescence viability; series mostly up to 46.1 µM;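 further: cells exposed to compound for 16 hours; on the % scale 0 is the no-effect control and ±100 the full control effect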
How it was run: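 Read-out is live-cell protease activity (cell-permeant GF-AFC substrate, fluorescence Ex/Em=405/510), where a decrease indicates acute toxicity. Human lymphoblastoid cells were treated 16 hours at 37 C in a concentration series, and AC50 values came from standard Hill modelling.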

[10] = Cell Viability - LYMP1-003 - Assay at 24 hr (AID 963); conditions: LYMP1-003 lymphoblastoid cell viability; series mostly up to 92.2 µM;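 further: plate controls were DMSO only for no effect and tetraoctylammonium bromide positive control for full effect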
How it was run: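 Cells seeded at 2500/well, 5 hr at 37 C; compounds added; 24 hr at 37 C; CellTiter-Glo added, 30 min room temperature; luminescence read. Decrease in ATP taken as cytotoxicity, AC50 from Hill modelling.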

[11] = Cell Viability - LYMP2-009 (AID 968); conditions: LYMP2-009 lymphoblastoid cell viability; series mostly up to 92.2 µM;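 further: cells exposed to compound for 24 h at 37 °C; 0% = DMSO alone and the full-kill end = tetraoctylammonium bromide at 92 µM; nearly all actives have a fitted effect of over 55% in size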
[12] = Cell Viability - LYMP2-017 (AID 972); conditions: LYMP2-017 lymphoblastoid cell viability; series mostly up to 92.2 µM;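 further: cells exposed to compound for 24 hours at 37 °C; on the % scale 0 is the no-effect control and ±100 the full control effect; nearly all actives have a fitted effect of over 55% in size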
How it was run: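 2500 cells/well, 5 h 37 C; cpd 24 h 37 C in complete medium; CellTiter-Glo, 30 min RT; luminescence (ATP). AC50 via Hill fit, qHTS.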

[13] = Cell Viability - LYMP2-025 (AID 976); conditions: LYMP2-025 lymphoblastoid cell viability; series mostly up to 92.2 µM;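 further: cells exposed to compound for 24 h at 37 °C; plate controls were DMSO only for no effect and tetraoctylammonium bromide control for full effect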
How it was run: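 Seed 2500 LYMP2-025 cells/well; 5 hr at 37 C; add compound; 24 hr at 37 C; add CellTiter-Glo; 30 min RT; read luminescence. AC50 from Hill-modelled concentration-response.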

[14] = Cell Viability - LYMP2-024 (AID 988); conditions: LYMP2-024 lymphoblastoid cell viability; series mostly up to 92.2 µM; further: nearly all actives have a fitted effect of over 60% in size; further: potency means the concentration at half of the fitted maximal effect
How it was run: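 Steps: seed 2500 cells/well, 5 hr 37 C; add compound, 24 hr 37 C; add CellTiter-Glo, 30 min room temperature; read luminescence. AC50 derived by Hill modelling of concentration-dependent ATP loss.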

[15] = Cell Viability - LYMP1-002 - Assay at 40 hr (AID 994); conditions: LYMP1-002 lymphoblastoid cell viability; series mostly up to 92.2 µM;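 further: 0% = DMSO only and full inhibition = 92 µM tetraoctylammonium bromide; nearly all actives have a fitted effect of over 60% in size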
How it was run: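 Luminescent ATP signal served as the viability readout, with decreases taken as toxicity. Cells were treated with compounds across a concentration range for 40 hours at 37 C, and AC50 values came from standard Hill modeling.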

[16] = molecular target: Peroxisome proliferator-activated receptor alpha (Homo sapiens) (UniProt Q07869); assay: qHTS assay for small molecule agonists of the peroxisome proliferator-activated receptor alpha (PPARalpha) signaling pathway (AID 651778); conditions: PathHunter PPARalpha complementation, chemiluminescence, 6 h; hits give high values; further: % of control where 0% means no effect
Sequence of Peroxisome proliferator-activated receptor alpha (Homo sapiens) (Q07869 whole entry, looked up, the tested form may be a part): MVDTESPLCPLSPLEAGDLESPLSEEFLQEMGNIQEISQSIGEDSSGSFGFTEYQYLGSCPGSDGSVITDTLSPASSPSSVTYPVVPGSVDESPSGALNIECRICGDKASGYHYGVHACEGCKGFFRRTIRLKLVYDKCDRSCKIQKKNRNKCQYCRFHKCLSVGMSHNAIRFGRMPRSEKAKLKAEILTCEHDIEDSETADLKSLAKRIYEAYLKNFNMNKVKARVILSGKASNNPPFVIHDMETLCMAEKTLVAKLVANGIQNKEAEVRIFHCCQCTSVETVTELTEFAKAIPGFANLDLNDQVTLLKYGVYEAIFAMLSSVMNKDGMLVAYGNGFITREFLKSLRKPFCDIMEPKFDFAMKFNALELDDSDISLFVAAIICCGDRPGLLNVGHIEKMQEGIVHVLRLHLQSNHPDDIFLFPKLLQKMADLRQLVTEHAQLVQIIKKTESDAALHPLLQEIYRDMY
How it was run: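 Enzyme-fragment complementation assay in which ligand-bound PPARalpha translocates and forms an active enzyme that generates chemiluminescence. Cells were plated overnight, exposed to compound for 6 hr at 37 C, and then given detection reagent for 60 min at room temperature.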

[17] = qHTS assay for small molecule agonists of the antioxidant response element (ARE) signaling pathway measured by Nrf2-dependant transcriptional activity - cell viability counter screen (AID 720653; active means well fitted curve in the direction sought with a large enough effect in the repeat runs; an effect the other way counts as inactive or inconclusive; further: on the % scale 0 is the no-effect control and ±100 the full control effect); conditions: ARE-bla HepG2 viability, CellTiter-Glo ATP luminescence, 16 h; hits give low values
How it was run: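 ARE-bla HepG2 cells treated with compounds for 16 h at 37C; this counter screen measures viability as intracellular ATP by CellTiter-Glo luminescence after 30 min at room temperature.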

CCBr
inactive: Potency [1] > 92 µM | Potency [2] > 92 µM | Potency [3] > 92 µM | Potency [4] | outcome [5] | outcome [6] | outcome [7] | outcome [8] | outcome [9] | outcome [10] | Potency [11] | Potency [12] | Potency [13] | Potency [14] | Potency [15] | max response [16] -2.39% | max response [17] -4.15%

CNC(=O)O/N=C/C(C)(C)S(C)=O (configuration not stated)
inactive: Potency [1] > 92 µM | Potency [2] > 92 µM | Potency [3] > 92 µM | Potency [4] | outcome [5] | outcome [6] | outcome [7] | outcome [8] | outcome [9] | outcome [10] | Potency [11] | Potency [12] | Potency [13] | Potency [14] | Potency [15] | max response [16] -3.1% and 0.659% | max response [17] 1.76% and 2.37%

CN(C)c1ccc(N(C)C)cc1
active: Potency [14] 50.1 µM
inactive: Potency [1] > 92 µM | Potency [2] > 92 µM | Potency [3] > 92 µM | Potency [4] | outcome [5] | outcome [6] | outcome [7] | outcome [8] | outcome [9] | outcome [10] | Potency [13] | Potency [15] | max response [16] -4.1% | max response [17] -11.4%

ClCC(Br)CBr (configuration not stated)
inactive: Potency [1] > 92 µM | Potency [2] > 92 µM | Potency [3] > 92 µM | Potency [4] | outcome [5] | outcome [6] | outcome [7] | outcome [8] | outcome [9] | outcome [10] | Potency [11] | Potency [12] | Potency [13] | Potency [14] | Potency [15] | max response [16] -1.61% | max response [17] 3.72%

CCOP(=S)(OCC)SCCSCC
inactive: Potency [1] > 92 µM | Potency [2] > 92 µM | Potency [3] > 92 µM | outcome [5] | outcome [6] | outcome [7] | outcome [8] | outcome [9] | outcome [10] | Potency [11] | Potency [12] | Potency [13] | Potency [14] | Potency [15] | max response [16] -1.85% and -0.372% | max response [17] -4.12% and 4.55%

Nc1cc(Cl)cc(Cl)c1
inactive: Potency [1] > 92 µM | Potency [2] > 92 µM | Potency [3] > 92 µM | Potency [4] | outcome [5] | outcome [6] | outcome [7] | outcome [8] | outcome [9] | outcome [10] | Potency [11] | Potency [12] | Potency [13] | Potency [14] | Potency [15] | max response [16] 0.393% | max response [17] -13%

N#CCCC#N
inactive: Potency [1] > 92 µM | Potency [2] > 92 µM | Potency [3] > 92 µM | Potency [4] | outcome [5] | outcome [6] | outcome [7] | outcome [8] | outcome [9] | outcome [10] | Potency [11] | Potency [12] | Potency [13] | Potency [14] | Potency [15] | max response [16] -2.27% | max response [17] 1.41%

C/C=C/C=O
inactive: Potency [1] > 92 µM | Potency [2] > 92 µM | Potency [3] > 92 µM | Potency [4] | outcome [5] | outcome [6] | outcome [7] | outcome [8] | outcome [9] | outcome [10] | Potency [11] | Potency [12] | Potency [13] | Potency [14] | Potency [15] | max response [16] 10% | max response [17] -9.77%

CC[N+](=O)[O-]
inactive: Potency [1] > 92 µM | Potency [2] > 92 µM | Potency [3] > 92 µM | Potency [4] | outcome [5] | outcome [6] | outcome [7] | outcome [8] | outcome [9] | outcome [10] | Potency [11] | Potency [12] | Potency [13] | Potency [14] | Potency [15] | max response [16] 1.55% | max response [17] 9.27%

c1ccc2c(c1)CCNC2
inactive: Potency [1] > 92 µM | Potency [2] > 92 µM | Potency [3] > 92 µM | Potency [4] | outcome [5] | outcome [6] | outcome [7] | outcome [8] | outcome [9] | outcome [10] | Potency [11] | Potency [12] | Potency [13] | Potency [14] | Potency [15] | max response [16] 5.32% | max response [17] 5.02%
